PubChem BioAssay (NCI)
Compounds without any hit were thinned out: in the full panel of roughly 83,000, 20% have a hit.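 Cell lines were cultured in 96-well plates, exposed to a single compound concentration, and assessed for percent growth 48 hours later.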 Unmarked numbers belong to inactive results. Calls of active or inactive are those of the source. The calls were made as follows: active = growth percent below 10; inactive = the rest.

Key:
Assay in all cases: NCI-60 one-dose screen, 48 h (100 = growth as untreated, 0 = no growth, -100 = all killed)
Details in all cases: 10 µM unless noted
DU-145 prostate = test system: DU-145 prostate
K-562 leukemia = test system: K-562 leukemia
MALME-3M melanoma = test system: MALME-3M melanoma
MDA-MB-231 breast = test system: MDA-MB-231 breast
RXF 393 renal = test system: RXF 393 renal
SF-268 CNS = test system: SF-268 CNS
SF-295 CNS = test system: SF-295 CNS
SF-539 CNS = test system: SF-539 CNS
UACC-257 melanoma = test system: UACC-257 melanoma
M14 melanoma = test system: M14 melanoma

| SMILES | growth (DU-145 prostate) | growth (K-562 leukemia) | growth (MALME-3M melanoma) | growth (MDA-MB-231 breast) | growth (RXF 393 renal) | growth (SF-268 CNS) | growth (SF-295 CNS) | growth (SF-539 CNS) | growth (UACC-257 melanoma) | growth (M14 melanoma) |
| --- | --- | --- | --- | --- | --- | --- | --- | --- | --- | --- |
| CCCCCCCCCCCCNC(=O)[C@H]1CSC(c2ccsc2)N1 (stereo not given in full) | -85.8% (active) | -57% (active) | -69.9% (active) | -80.5% (active) | -93.2% (active) | -77.1% (active) | -29.9% (active) | -89.2% (active) | -87.2% (active) | -77.5% (active) |
| O=C1/C(=C/c2ccccc2)CN(C(=O)CCN2CCC(=NO)CC2)C/C1=C\c1ccccc1 | 16.1% | 6.48% (active) | -13.2% (active) | -32.1% (active) | -71% (active) | 7.27% (active) | -10.5% (active) | -30.5% (active) | 11.3% | 0.212% (active) |
| COc1cc(C2C3=C(COC3=O)Nc3cc4c(cc32)CCC4)cc2c1OCO2 (stereo not given) | -0.3% (active) | 14.1% | 60% | 20.8% | 30.4% | 27.9% | 6.57% (active) | 10.2% | 73.1% | 12% |
| Cc1ccc(S(=O)(=O)/C(=C\c2ccc(Cl)cc2)C(=O)c2ccccc2)cc1 | 113% | 96.1% | 107% | 103% | 104% | 103% | 93.1% | 122% | 114% | 102% |
| Cc1ccc2[nH]c(=O)c3c(c2c1)Oc1ncn2nc(-c4ccco4)nc2c1C3c1ccc(Cl)cc1 (stereo not given) | 98.5% | 93.2% | 96.3% | 89.4% | 93.2% | 91.8% | 95.9% | 89.8% | 95.5% | 100% |
| N/C(=N\C(N)=N\c1nc2ccccc2s1)c1ccncc1 | 91.1% | 13.1% | 81.5% | 55.7% | 65.7% | 7.14% (active) | 74.1% | 68.2% | 95.3% | 49.5% |
| CN(C)CCN1C(=O)c2ccc3c4c(ccc(c24)C1=O)C(=O)N(CCN=C=S)C3=O | -97.1% (active) | -29.7% (active) | -63.7% (active) | -84.5% (active) | -98.5% (active) | -89% (active) | -71.7% (active) | -81.7% (active) | -95.3% (active) | -77.5% (active) |
| CC1=C(C#N)C(=O)NC(C)C1 (stereo not given) | 111% | 116% | 102% | 105% | 107% | 104% | 99.9% | 97.9% | 102% | 96.2% |
| COc1ccc(-c2c(N)n[nH]c2-c2cc3c(c(OC)c2OC)OCO3)cc1 | 108% | 98.4% | 97.8% | 83.7% | 108% | 99.1% | 102% | 93.1% | 98.7% | 101% |
| COc1ccc(C(=O)n2nc(/C=C/c3ccc(O)c(OC)c3)cc2/C=C/c2ccc(O)c(OC)c2)cc1 | 16.6% | -6.97% (active) | 3.93% (active) | 12.5% | -54.8% (active) | 6.45% (active) | 6.61% (active) | -24.4% (active) | 0.119% (active) | -15.1% (active) |
| O=C(c1ccccc1)c1c(/C=C/c2ccccc2)c2ccccc2[nH]c1=O | 115% | 82.4% | 98.3% | 101% | 78.9% | 86.2% | 95.6% | 99.2% | 95.6% | 107% |
| C=C(C)[C@@H]1CC[C@]2(C(=O)N3CCNCC3)CC[C@]3(C)[C@H](CC[C@@H]4[C@@]5(C)C/C(=C/c6ccncc6)C(=O)C(C)(C)[C@@H]5CC[C@]43C)[C@@H]12 | 113% | 97.3% | 114% | 116% | 117% | 103% | 104% | 105% | 104% | 108% |
| O=C(NCCNc1nccc(-n2ccc3cccnc32)n1)c1ccc(C(F)(F)F)cc1 | 111% | 99.8% | 108% | 97.7% | 110% | 97.8% | 101% | 107% | 108% | 102% |
| C=C[C@@H]1C[C@@H]2Cc3cc(Cl)ccc3N1O2 | 111% | 95.4% | 88% | 99.3% | 104% | 106% | 100% | 105% | 99.2% | 97.9% |
| CCN(CC)CCCC(C)Nc1c2ccc(Cl)cc2nc2cc(OC)c(OC)cc12 (stereo not given) | 22.6% | -16.4% (active) | -74.1% (active) | -34.3% (active) | -13.4% (active) | 33.9% | 44.5% | -87.9% (active) | 46.9% | -73.7% (active) |
| O=C(Oc1ccccc1[N+](=O)[O-])C1CCCN1C(=O)OCc1ccccc1 (stereo not given) | 111% | 94.6% | 112% | 103% | 96% | 108% | 117% | 97.2% | 94.2% | 93% |
| COC(=O)C(Sc1ccc(Cl)cc1)C1SC(=S)N(Cc2ccccc2)C1=O (stereo not given) | 102% | 44% | 98.9% | 98.9% | 106% | 87.7% | 75.6% | 109% | 92.2% | 100% |
| Cc1nc2cncc(C#Cc3cncc(C(=O)Nc4ccc(CN5CCN(C)CC5)c(C(F)(F)F)c4)c3)c2nc1C | 17.5% | 7.52% (active) | -38.8% (active) | -49.4% (active) | -26.2% (active) | 16.1% | 20.5% | -41.9% (active) | 14% | -24.8% (active) |
| CCOC(=O)C1CCNC(=O)C1=O (stereo not given) | 115% | 109% | 126% | 106% | 108% | 108% | 122% | 112% | 126% | 108% |
| OCc1ncc(-c2ccccc2)s1 | 107% | 93.2% | 94.2% | 113% | 122% | 99.8% | 106% | 98.1% | 105% | 93.9% |
| COc1ccc(C(=O)c2cc(OC)c(OC)c(OC)c2OC)cc1O | 35.6% | 27.6% | 23% | 56% | 40% | 38.9% | 33.3% | 23.8% | 79.9% | 10.9% |
| Cn1ccc(Nc2nccc(Oc3ccc(C(=O)Nc4cccc(F)c4)c(Cl)c3)n2)c1 | 47.9% | 70.6% | 94.6% | 99% | 105% | 79.4% | 61.8% | 84.9% | 79.5% | 96.9% |
| CC(C)c1ccc2occ(C=C3C(=O)NC(=O)NC3=O)c(=O)c2c1 | 109% | 72.7% | 93.7% | 98.9% | 87.4% | 89.3% | 119% | 121% | 96.1% | 91.3% |
| Cc1ccc(S(=O)(=O)C2=C3C(=C(c4ccccc4)c4ccccc43)CN(S(=O)(=O)c3ccc(C)cc3)C2)cc1 | 68.2% | 18% | 72% | 48.8% | 47.1% | 45.3% | 68.3% | 74.1% | 91% | 70.7% |
| C=CCn1cc(-c2nc3ccccc3s2)c2cc(-c3ccc4c5c(cccc35)C(=O)N(CCN3CCNCC3)C4=O)ccc21 | 101% | -51.9% (active) | 55.2% | 60.5% | 93.2% | 89.9% | 101% | 91.1% | 102% | 82% |
| COc1ccc2[nH]c(C(=O)OCc3ccc4c(Cl)cc(Cl)c(O)c4n3)cc2c1 | -98.2% (active) | -13.7% (active) | -79.9% (active) | -75.9% (active) | -93% (active) | -72.9% (active) | 67.8% | -96.4% (active) | -77.3% (active) | -78.2% (active) |
| COc1ccc2c(c1)cn1c3ccc(OC)cc3[nH]c(=O)c21 | -87.1% (active) | -28.1% (active) | 42.1% | -86.9% (active) | -82.2% (active) | -14% (active) | -84.9% (active) | -84.9% (active) | 54.7% | -65.1% (active) |
